Data on 28 compounds can be found in PubChem BioAssay (NCI).

This is part of a sample that, as a whole, favours compounds with a hit. Of some 79,000 tested, about 15% had one in any assay. Calls of active or inactive are those of the source. Rule as the data show it: active = growth inhibition above about 70%; inactive = the rest.

The first test is described as follows: NCI Yeast Anticancer Drug Screen. Data for the rad14 strain (AID 159).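 Also: 0% = growth of vehicle-treated control cultures.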 The conditions noted are these: S. cerevisiae rad14 strain growth inhibition; at 11.0 µM; active compounds read high. In outline: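 Readout: yeast growth inhibition, referenced to vehicle-only cultures. Strain bears a defined alteration in DNA damage repair.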
Turning to `CN(C)CC(CN(C)C)C(=O)/C=C/c1ccc(Cl)cc1Cl`, the growth inhibition is 17% (inactive).

As for `c1ccc2c(c1)ccn2CCc1c[nH]c2ccccc12`, the growth inhibition is -28% (inactive).

Consider `Cc1ccccc1NC(=O)c1c(C)oc2c1C(=O)c1ccccc1C2=O`, for which the growth inhibition was -26% (inactive).

`CC(C)OC(=O)NNc1c(Cl)cc(Cl)cc1Cl`: the growth inhibition was 2% (inactive).

As for `COc1ccc2c(c1)CCCC(Br)C2=O` (stereo unspecified), the growth inhibition is 14% (inactive).

`CCC(OC(C)=O)C1CC(C(C)C)CCC1C` (stereo unspecified): the growth inhibition is 5% (inactive).

For the compound `c1ccc(-c2cc(C3CO3)c3ccccc3n2)cc1` (stereo unspecified), the growth inhibition was 1% (inactive).

Regarding `COc1ccc(/C=C2\SC(=S)N(/C=C3\C(=O)N(c4ccccc4)N=C3C)C2=O)cc1OC`, the growth inhibition was 26% (inactive).

In the case of `CC1=CC(=C(c2ccc(N)c(C)c2)c2ccc(N)c(C)c2)C=CC1=N`, the growth inhibition is -2% (inactive).

With `CC1C(c2ccccc2)SC(=N)N1C` (stereo unspecified), the growth inhibition was 2% (inactive).

As to `C=CC(C)(C)N1C(=O)C(C(C)=O)=C(O)C1Cc1c[nH]c2ccccc12` (stereo unspecified), the growth inhibition is -1% (inactive).

As for `O=C1c2cccc3cccc(c23)C(=O)N1CCNCCN1C(=O)c2cccc3cccc(c23)C1=O`, the growth inhibition is 0% (inactive).

In the case of `COC(=O)C(Cc1c[nH]c2ccccc12)N1CN(C)c2ccccc2C1=O` (stereo unspecified), the growth inhibition is -5% (inactive).

With `O=C(/N=N/C(=O)Oc1ccccc1)Oc1ccccc1`, the growth inhibition was -10% (inactive).

Regarding `COc1cc([C@@H]2c3cc4c(cc3[C@@H](NC(=O)NO)[C@H]3COC(=O)[C@H]23)OCO4)cc(OC)c1O`, the growth inhibition is -6% (inactive).

Take `CC1(C)CC(=O)C(/C=N/c2nc(-c3ccc(Br)cc3)cs2)=C(O)C1`: the growth inhibition was 36% (inactive).

Consider `CCOC(=O)/C(=C/c1cccc(Cl)c1)N(CC)CC`, for which the growth inhibition is 12% (inactive).

Take `O=S(=O)(NC1CCCC(c2ccccc2)C1)c1ccccc1` (stereo unspecified): the growth inhibition was 2% (inactive).

Turning to `COc1ccc2nc3cccc([N+](=O)[O-])c3c(NCCCCCC(=O)O)c2c1`, the growth inhibition was 99% (active).

Turning to `CCO/C=C1\SC(=S)N(c2ccc(OCC)cc2)C1=O`, the growth inhibition was -40% (inactive).

With `COC(=O)c1ccccc1N=NNc1cccc(SC)c1`, the growth inhibition was -6% (inactive).

Take `CC1=NN(C(=O)c2ccccc2O)C(=O)/C1=C/c1ccco1`: the growth inhibition is 69% (inactive).

For `COc1ccccc1NC(=O)c1ccc(Cl)cc1`, the growth inhibition is 0% (inactive).

As to `CC(C)=CCC/C(C)=C/CN1C(=O)C=CC1=O`, the growth inhibition is 100% (active).

As for `O=C1CSC(c2ccccc2)N1c1ccc(-c2ccc(-n3c(-c4ccccc4)nc4ccccc4c3=O)cc2)cc1` (stereo unspecified), the growth inhibition was 14% (inactive).

As for `N#CC1OB(O)c2ccccc21` (stereo unspecified), the growth inhibition was -2% (inactive).

As to `Brc1ccc(B2Nc3ccccc3N2)cc1`, the growth inhibition is 37% (inactive).

`CCOP(=O)(OCC)/C(C#N)=C/c1cccc(Oc2ccccc2)c1`: the growth inhibition is 35% (inactive).

The same test, now with this note: S. cerevisiae rad14 strain growth inhibition; at 33.0 µM; active compounds read high.
As for `CN(C)CC(CN(C)C)C(=O)/C=C/c1ccc(Cl)cc1Cl`, the growth inhibition is 99% (active).

Take `c1ccc2c(c1)ccn2CCc1c[nH]c2ccccc12`: the growth inhibition is 6% (inactive).

Consider `Cc1ccccc1NC(=O)c1c(C)oc2c1C(=O)c1ccccc1C2=O`, for which the growth inhibition was 12% (inactive).

As for `CC(C)OC(=O)NNc1c(Cl)cc(Cl)cc1Cl`, the growth inhibition is 7% (inactive).

Take `COc1ccc2c(c1)CCCC(Br)C2=O` (stereo unspecified): the growth inhibition is 64% (inactive).

Consider `CCC(OC(C)=O)C1CC(C(C)C)CCC1C` (stereo unspecified), for which the growth inhibition is 17% (inactive).

On to `c1ccc(-c2cc(C3CO3)c3ccccc3n2)cc1` (stereo unspecified), for which the growth inhibition is 25% (inactive).

As to `COc1ccc(/C=C2\SC(=S)N(/C=C3\C(=O)N(c4ccccc4)N=C3C)C2=O)cc1OC`, the growth inhibition is 66% (inactive).

Take `CC1=CC(=C(c2ccc(N)c(C)c2)c2ccc(N)c(C)c2)C=CC1=N`: the growth inhibition was 19% (inactive).

In the case of `CC1C(c2ccccc2)SC(=N)N1C` (stereo unspecified), the growth inhibition is 3% (inactive).

With `C=CC(C)(C)N1C(=O)C(C(C)=O)=C(O)C1Cc1c[nH]c2ccccc12` (stereo unspecified), the growth inhibition is 21% (inactive).

Take `O=C1c2cccc3cccc(c23)C(=O)N1CCNCCN1C(=O)c2cccc3cccc(c23)C1=O`: the growth inhibition is -1% (inactive).

Consider `COC(=O)C(Cc1c[nH]c2ccccc12)N1CN(C)c2ccccc2C1=O` (stereo unspecified), for which the growth inhibition was -13% (inactive).

`O=C(/N=N/C(=O)Oc1ccccc1)Oc1ccccc1`: the growth inhibition was -15% (inactive).

As for `COc1cc([C@@H]2c3cc4c(cc3[C@@H](NC(=O)NO)[C@H]3COC(=O)[C@H]23)OCO4)cc(OC)c1O`, the growth inhibition was -2% (inactive).

Consider `CC1(C)CC(=O)C(/C=N/c2nc(-c3ccc(Br)cc3)cs2)=C(O)C1`, for which the growth inhibition was 95% (active).

As to `CCOC(=O)/C(=C/c1cccc(Cl)c1)N(CC)CC`, the growth inhibition was 46% (inactive).

Take `O=S(=O)(NC1CCCC(c2ccccc2)C1)c1ccccc1` (stereo unspecified): the growth inhibition is 4% (inactive).

As to `COc1ccc2nc3cccc([N+](=O)[O-])c3c(NCCCCCC(=O)O)c2c1`, the growth inhibition was 99% (active).

With `CCO/C=C1\SC(=S)N(c2ccc(OCC)cc2)C1=O`, the growth inhibition is -2% (inactive).

On to `COC(=O)c1ccccc1N=NNc1cccc(SC)c1`, for which the growth inhibition is 93% (active).

In the case of `CC1=NN(C(=O)c2ccccc2O)C(=O)/C1=C/c1ccco1`, the growth inhibition is 89% (active).

For `COc1ccccc1NC(=O)c1ccc(Cl)cc1`, the growth inhibition is 1% (inactive).

Turning to `CC(C)=CCC/C(C)=C/CN1C(=O)C=CC1=O`, the growth inhibition is 100% (active).

For `O=C1CSC(c2ccccc2)N1c1ccc(-c2ccc(-n3c(-c4ccccc4)nc4ccccc4c3=O)cc2)cc1` (stereo unspecified), the growth inhibition is 36% (inactive).

In the case of `N#CC1OB(O)c2ccccc21` (stereo unspecified), the growth inhibition is -2% (inactive).

As to `Brc1ccc(B2Nc3ccccc3N2)cc1`, the growth inhibition is 53% (inactive).

`CCOP(=O)(OCC)/C(C#N)=C/c1cccc(Oc2ccccc2)c1`: the growth inhibition is 94% (active).
